Measured values published in PubChem BioAssay (NCI).
This is part of a sample that, as a whole, favours compounds with a hit. Of some 83,000 tested, about 20% had one in any assay.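 Growth was measured after 48 h exposure to one concentration of compound in 96-well plates. Values under 10 count as active.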 A number with no mark means an inactive call. Activity calls are given as the source filed them.

Tests used:
Experiment in all cases: NCI-60 one-dose screen, 48 h (100 = growth as untreated, 0 = no growth, -100 = all killed)
Details in all cases: 10 µM unless noted
EKVX NSCLC = tested on: EKVX NSCLC
SN12C renal = tested on: SN12C renal
UO-31 renal = tested on: UO-31 renal
TK-10 renal = tested on: TK-10 renal
ACHN renal = tested on: ACHN renal
CAKI-1 renal = tested on: CAKI-1 renal
CCRF-CEM leukemia = tested on: CCRF-CEM leukemia
MOLT-4 leukemia = tested on: MOLT-4 leukemia
SR leukemia = tested on: SR leukemia
A498 renal = tested on: A498 renal

Row | SMILES | growth (EKVX NSCLC) | growth (SN12C renal) | growth (UO-31 renal) | growth (TK-10 renal) | growth (ACHN renal) | growth (CAKI-1 renal) | growth (CCRF-CEM leukemia) | growth (MOLT-4 leukemia) | growth (SR leukemia) | growth (A498 renal)
1 | O=C(O)c1ccccc1C(=O)OC1CCCC2CCCC21 (configuration not stated) | 92.4% | 95.8% | 104% | 116% | 103% | 93.1% | 97% | 98.7% | 104% | –
2 | O=C1NCC(Nc2ccc(Br)cc2Cl)C(=O)N1 (configuration not stated) | 90.7% | 102% | 67.7% | 110% | 96.2% | 91.8% | – | – | 101% | 117%
3 | O=[N+]([O-])c1ccc2c(c1)S(=O)c1cc([N+](=O)[O-])ccc1N2 | 112% | 101% | 77.7% | 110% | 96.7% | 98.8% | 98.9% | 93% | 121% | –
4 | COc1cc(C(=O)/C=C/c2cccnc2Nc2ccccc2)cc(OC)c1OC | -5.31% (active) | -92.6% (active) | -99.5% (active) | -13% (active) | -99.2% (active) | -22.6% (active) | -16% (active) | -1.45% (active) | 1.47% (active) | –
5 | COc1ccc(/C=C/C(=O)Nc2cccnc2Nc2ccc(F)cc2)cc1 | 88.4% | 89.3% | 95.4% | 113% | 104% | 86.5% | – | – | 88.7% | –
6 | O=[N+]([O-])c1ccc(N/N=C/c2c(O)ccc3ccccc23)nc1 | 32.3% | 49.4% | 9.52% (active) | 47.3% | 15% | 6.36% (active) | – | 10.5% | 14.1% | 111%
7 | CN(C)c1ccc2c(c1)/C(=N/O)c1ccccc1-2 | 67.7% | 95.4% | 64.5% | 123% | 87.5% | 46.6% | 83.8% | 81.2% | 47.1% | –
8 | NC(=O)SCC(=O)Nc1ccccc1-c1ccccc1 | 121% | 90.7% | 64.9% | 106% | 83% | 105% | 103% | 98% | 122% | –
9 | CC(=O)Oc1c(C)c(OC(C)=O)c2c(c1C(C)=O)OC1CC(=O)C(C(C)=O)=C(O)C21C (configuration not stated) | 96.9% | 95.5% | 89% | 109% | – | 99.3% | 102% | 64% | – | 136%
10 | Nc1ccc2c3c(cccc13)-c1ccccc1-2 | 87.4% | 55.8% | 32.3% | 116% | – | 69.4% | 25.1% | 32.4% | 93.1% | 85.9%
11 | CC(c1cc(Cl)ccc1O)c1cc(Cl)ccc1O | 41.1% | 39.5% | -7.88% (active) | 90.7% | – | 84.9% | 33.5% | 52.1% | 53.3% | 81.1%
12 | CCCCOc1ccc(C(C)(C)c2ccc(OCCCC)cc2)cc1 | 143% | 100% | 80.5% | 107% | 109% | – | 97.7% | 99.7% | 92.6% | 126%
13 | CCOC(=O)C1=NN(c2ccc(Cl)cc2)C2C3N(c4ccc(Cl)cc4)N=C(C(=O)OCC)N3c3ccccc3N12 (configuration not stated) | 104% | 111% | 92.6% | 119% | 121% | – | – | 47.4% | 40.4% | 131%
14 | O=c1[nH]c(Cl)nc2c1cnn2-c1ccccc1 | 93.7% | 97.4% | 73.2% | 102% | – | 61.6% | 40.9% | 47.6% | 32.1% | 84.1%
15 | COc1ccc2c(c1)C(=O)/C(=C/c1cccc(OCC(=O)c3ccccc3)c1)CC2 | 75.8% | 114% | 9.87% (active) | 107% | – | 80.4% | – | 52.7% | 11.1% | 89.2%
16 | CCOC(=O)C1=C(COCCN)NC(C)=C(C(=O)OC)C1c1ccccc1Cl (configuration not stated) | 83.9% | 75.9% | 45.4% | 67.8% | – | 64.5% | – | 67% | – | 62.4%

Row | SMILES | growth (EKVX NSCLC) | growth (SN12C renal) | growth (UO-31 renal) | growth (TK-10 renal) | growth (ACHN renal) | growth (CAKI-1 renal) | growth (CCRF-CEM leukemia) | growth (MOLT-4 leukemia) | growth (SR leukemia) | growth (A498 renal)
17 | O=C1NCN(CCO)CN1 | 98.9% | 96.5% | 97.2% | 107% | – | 92.8% | 99.7% | 121% | 122% | 106%
18 | NS(=O)(=O)c1ccc(NC2=C(Cl)C(=O)c3ccccc3C2=O)cc1 | 107% | 87% | 53.2% | 164% | – | 107% | – | 73.6% | – | 163%
19 | O=C(N1CCC(CN=c2cc3n(-c4ccc(Cl)cc4)c4ccccc4nc-3cc2Nc2ccc(Cl)cc2)CC1)N1CC1 | -62.5% (active) | -76% (active) | -96.3% (active) | -42.9% (active) | -71.7% (active) | – | – | – | -74.5% (active) | -59.9% (active)
20 | CC1=CC(=O)C(C(C)=Nc2ccccc2Cl)C(=O)O1 (configuration not stated) | 103% | 105% | 95.8% | 126% | 98.1% | – | 89.2% | 101% | 118% | 85.7%
21 | COc1ccc(OC)c(/C=C/c2nc(=S)n(-c3ccc(Cl)cc3)[nH]2)c1 | 75.2% | 66.2% | 47.1% | 88.8% | 71.2% | – | 60.6% | 52.8% | 38.3% | –
22 | COc1ccc2nccc(/C=C/c3ccnc4ccc(OC)cc34)c2c1 | 105% | 118% | 97% | 148% | 102% | – | – | 33.1% | 21.4% | 87.9%
23 | O=c1ccn(C2OC(CO)C(O)C2F)c(=O)[nH]1 (configuration not stated) | 102% | 102% | 101% | 124% | – | 107% | 119% | 168% | 111% | 110%
24 | CC1SC(c2c(Cl)cccc2Cl)N(NC(=O)c2[nH]c3ccc(F)cc3c2-c2ccccc2)C1=O (configuration not stated) | 41.8% | 33.9% | -17.6% (active) | 21.6% | 34.4% | – | 56.1% | 69.1% | 54.8% | –
25 | CCS(=O)(=O)OCCCl | 105% | 102% | 68.3% | 97.7% | – | 104% | 84.7% | 89.8% | 137% | 101%
26 | O=Cc1c[nH]c2ccc(NC(=O)OCc3ccccc3)cc12 | 106% | 90.3% | 106% | 88.1% | 108% | – | 83.8% | 152% | 80.4% | 231%
27 | O=C1Nc2ccc(F)cc2/C1=C/c1nc(-c2ccc(F)cc2)n2ccccc12 | 104% | 98.9% | 93.4% | 120% | – | 101% | 103% | 103% | 52.9% | -13.9% (active)
28 | O=C(Nc1ccc(Nc2ccncc2)cc1)c1ccc(Nc2ccnc3ccc([N+](=O)[O-])cc23)cc1[N+](=O)[O-] | 50% | 68% | 52.8% | 102% | – | 89.3% | 98.8% | 109% | – | 120%
29 | CCOC(=O)c1c(C)c(C(=O)OCC)n(C)c1C | 75% | 104% | 81.2% | 78.4% | 95.6% | – | 84.9% | 87.1% | 87.8% | 83.9%
30 | c1ccc(-n2nnnc2-c2cccc3ccccc23)cc1 | 54.1% | 39.9% | 28.7% | 13.8% | – | 21.8% | – | 29.8% | 20.5% | 32.6%
31 | CSc1ncc2ncn(C3OC(CO)C(O)C3O)c2n1 (configuration not stated) | 107% | 120% | 111% | 122% | 105% | – | 99% | 109% | 111% | 99.6%
